# DT40 TDP1 no CPT: qHTS for Inhibitors of human tyrosyl-DNA phosphodiesterase 1 (TDP1): qHTS in cells in absence of CPT; Potency, µM (top dose mostly 46.2 µM), inactives show at the highest dose activity change, negative = growth inhibition, usual class: inhibitors; 420,000 compounds, 15% hits; DT40 Tdp1-/- hTDP1 cells, no CPT, ATP luminescence, 48 h; also: potency is read from the fitted curve at half-maximal effect; nearly all actives have a fitted effect of over 55% in size
#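 No-CPT arm: Tdp1-/-;hTDP1 DT40 cells (400/well) plus compounds, incubated ≥48 hr at 37 °C. Readout CellTiter-Glo luminescence.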
# TDP1 cell CPT: growth inhibition of DT40 Tdp1-/-;hTDP1 cells with camptothecin (screen for TDP1 inhibitors) | chicken DT40 Tdp1-/-;hTDP1 cells + 20 nM CPT, ATP luminescence, 48 h | Potency, µM (titrated, usually from 46.2 µM), without a hit: at the highest dose activity change, negative = growth inhibition, hits mostly inhibitors | 420,000 compounds, 12% hits | AID 686979; also: potency is read from the fitted curve at half-maximal effect; nearly all actives have a fitted effect of over 55% in size
#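 Chicken DT40 Tdp1-/- cells complemented with human TDP1, 400 cells/well, exposed to compounds plus 20 nM camptothecin for at least 48 h at 37 C; viability read as ATP content by CellTiter-Glo luminescence.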
# HT1080-NT tox: kills 2HG-producing HT-1080-NT fibrosarcoma cells; HT-1080-NT fibrosarcoma viability, CellTiter-Glo ATP luminescence, 48 h; Potency, µM (highest dose often 46.1 µM), for inactives: at the top dose activity, negative = less viability, actives largely listed as cytotoxic; 360,000 compounds, 1.6% hits; AID 686970;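 also: NT is the 2HG producing partner of a matched IDH1 knockdown line; potency is read from the fitted curve at half-maximal effect; 0% = DMSO-treated cells and -100% = media-only wells without cells; nearly all actives have a fitted effect of over 55% in size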
#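 HT-1080-NT; 750 cells/well; 5% FBS RPMI; 48 h compound, 37 degrees C; CellTiter-Glo luminescence; curve fitting and curve-class assignment.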
# HT1080 IDH1KD tx: kills HT-1080 cells with IDH1 knockdown; HT-1080 IDH1 knockdown viability, ATP luminescence, 48 h; Potency, µM (titrated, usually from 46.1 µM), for inactives: at the highest dose activity, negative = toxicity, usual class: cytotoxic; 360,000 compounds, 2% hits;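 also: potency is read from the fitted curve at half-maximal effect; 0% = DMSO wells and -100% = cell-free medium wells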
#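 HT-1080-IDH1KD cells (IDH1 knocked down), 750/well in RPMI with 5% FBS, treated with compound 48 h at 37 degrees C. Viability by CellTiter-Glo luminescence, normalised to DMSO and no-cell wells; concentration-response curves classed.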
# IL-1B inflam inh: inflammasome signaling inhibition, IL-1 beta readout; 360,000 compounds, 4.7% hits; AID 743279; activity change, % at 57.5 µM; THP-1 LPS/ATP IL-1B secretion, AlphaLISA, 16 h; active compounds read low; in the data active = activity change below about -50%; inconclusive = mostly about -30% to -49%
#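 THP-1 cells pretreated 1 hr with compounds (up to 57.5 uM final), then stimulated with LPS (250 ng/mL final) plus ATP (1.25 mM final); secreted IL-1B measured by AlphaLISA after 16 hr, decreased signal indicating inhibition.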
# * = called active by the depositor; i = inactive; ? = inconclusive; / = no result shown; [ ] = remark or other dose. Rows were chosen to be rich in hits. Some 19% of all compounds tested hit in one or more screens of this group. Unless noted, calls follow the shape of the dose curve; as a rule, active = well fitted curve in the direction sought with a large enough effect; inconclusive = small, poorly fitted or top-dose-only effect, or another doubt; inactive = no such curve, though single readings can be large; an effect the other way counts as inactive or inconclusive. Unless noted, % is scaled to controls: 0 for no effect and ±100 for the full control effect.
SMILES,DT40 TDP1 no CPT,TDP1 cell CPT,HT1080-NT tox,HT1080 IDH1KD tx,IL-1B inflam inh
CCOC(=O)CC(=O)CSc1nc2c(c(C)c1C#N)CCC2,7.3µM*,15µM*,8%,-16%,11
CCCCN(C=O)c1c(CC)nc2c(OCc3cc(Cl)cc(Cl)c3)cccn12,?,?,?,?,-21
COc1ccc(N2CC(O)=C(c3n(C)c4ccccc4[n+]3C)C2=N)cc1,?,?,19%,23%,38
COCCn1c(C)cc(C(=O)CSc2nnnn2C2CCCC2)c1C,2%,-20%,8%,-1%,2
OCCNc1nc(-c2ccccc2)c2cc(Br)ccc2n1,?,?,-14%,-12%,-14
O=C(NCc1cccs1)c1ccc(Cn2c(SCc3ccccc3)nc3cccnc32)cc1,26µM*,?,/,/,/
Cc1ccc(C(=O)Nc2cccc(NC(=O)c3ccc(C)o3)n2)o1,-29%,-27%,-21%,-15%,-16
O=C(NCc1cccs1)c1nn(-c2ccccc2Cl)nc1CO,?,-20%,/,/,/
COc1ccc(/C=N\NC(=O)c2ccccc2OC)cc1COc1ccccc1C,?,16µM*,-8%,-1%,-19
COc1ccc(OCC(=O)Nc2cccc(-c3nc4ccccc4o3)c2)cc1,-17%,-28%,-10%,-6%,13
COc1ccc2c(c1)c(CC(=O)Nc1ccccc1OC)c(C)n2C(=O)c1ccc(Cl)cc1,?,?,0%,-14%,0
O=C(NCCN1CCN(c2ccccc2Cl)CC1)Nc1ccccc1,?,-11%,-1%,-8%,-22
CN(CC(=O)N1CCN(c2cccc(Cl)c2)CC1)S(=O)(=O)c1cnc[nH]1,3%,3%,6%,5%,5
CCOC(=O)CSC1=Nc2ccccc2C2=NC(CC(=O)NCc3ccccc3)C(=O)N12 (stereo unspecified),11%,-28%,2%,4%,-19
COc1cnc(-c2ccccn2)nc1Sc1ccc(Cl)cc1,1.5µM*,1.3µM*,4%,-2%,33
O=C(COC(=O)/C=C/c1cccc(Br)c1)Nc1cccc(S(=O)(=O)NC2=NCCC2)c1,4.1µM*,-14%,-3%,0%,-16
CCOC(=O)c1c(C)[nH]c(C)c1S(=O)(=O)N1CCC(C(=O)N2CCN(c3ccccc3)CC2)CC1,-25%,-18%,/,/,/
CCCCOC(=O)c1ccc(NC(=O)c2sc3nc(C)cc(C)c3c2N)cc1,?,-80%,/,/,/
N#Cc1ccsc1NC(=O)CN1CCN(S(=O)(=O)c2ccccc2C(F)(F)F)CC1,?,?,-5%,-3%,9
O=C(Nc1ccccc1)c1ccc(NCc2cccnc2)c(S(=O)(=O)N2CCOCC2)c1,15µM*,-21%,3%,0%,-9
CCCCCn1c(=O)[nH]c2cc(C(=O)N3CCN(CC)CC3)ccc2c1=O,-23%,-27%,2%,2%,15
Cc1nnc(SCCn2c(N3CCCC(C)C3)nc3c2c(=O)[nH]c(=O)n3C)s1 (stereo unspecified),-14%,-23%,11%,0%,23
Cc1ccc(C)c(-c2csc(NC(=O)C3=COCCO3)n2)c1,16µM*,21µM*,-24%,-9%,-10
COc1ccc(/C=C(/NC(=O)c2ccccc2)c2nc3ccc(Cl)cc3[nH]2)cc1OC,21µM*,-95%,-11%,-15%,-8
CCOC(=O)c1[nH]c(=S)[nH]c1C,-27%,-13%,-1%,7%,8
SMILES,DT40 TDP1 no CPT,TDP1 cell CPT,HT1080-NT tox,HT1080 IDH1KD tx,IL-1B inflam inh
CCN1CCN(C(c2ccc(SC)cc2)c2c(O)cc(C)n(Cc3ccco3)c2=O)CC1 (stereo unspecified),-4%,-23%,/,/,/
CCC1(c2ccccc2)CN(C)C1=O (stereo unspecified),-13%,3%,1%,-1%,-9
Cc1ccc(C2(C)NC(=O)N(CC(=O)Nc3ccc(S(=O)(=O)Nc4nccs4)cc3)C2=O)cc1 (stereo unspecified),4%,14%,2%,3%,8
O=C(O)/C=C/C(=O)Nc1ccc(S(=O)(=O)N2CCCC2)cc1,?,-4%,14%,6%,-13
CCN(CC)C(=O)CSCc1cnn(-c2ccccc2)c1-n1cccc1,16µM*,?,-2%,3%,-21
Fc1cccc(/C=N/Nc2nncc3ccccc23)c1,?,?,-23%,-1%,-6
Cc1ccc(N2CCN(S(=O)(=O)c3ccc4oc(=O)ccc4c3)CC2)c(C)c1,?,16µM*,-1%,?,-9
CN1C(=O)C(O)(CC(=O)c2cccc(-n3cccc3)c2)c2ccccc21 (stereo unspecified),?,21µM*,4%,0%,-11
O=C(Nc1cccc(O)c1)N1CCOCC1,-2%,11%,-7%,-1%,0
CCN(CC)CCNC(=O)Cc1nn(CC)c(=O)c2ccccc12,3%,1%,11%,4%,19
O=C(Cn1c(O)c(/C=C2\C=Nc3ccc(Br)cc32)sc1=O)N1CCCC1,?,21µM*,?,-13%,?
CN1CCN(C(=O)c2ccc3c(c2)N(Cc2ccc(C(F)(F)F)cc2)C(=O)c2ccccc2S3)CC1,21µM*,?,/,/,/
COc1ccc(NC(=O)NNC(=O)COc2ccc([N+](=O)[O-])c(C)c2)cc1OC,-2%,6%,0%,-1%,i
Cc1cccc(OCCSc2nc(N)cc(N)n2)c1,21µM*,?,2%,2%,-27
Cn1c(=O)c2c(-c3ccccc3)n(CCCO)cc2n(C)c1=O,-22%,-11%,/,/,/
CCn1cc(C(=O)O)c(=O)c2cc(F)c(N3CCN(C(=S)NC(=O)c4ccccc4F)CC3)cc21,15µM*,-20%,18%,20%,-12
CCN(CC)c1cc(C)c2cc(NC(=O)/C=C/c3ccccc3OC(C)C)ccc2n1,23µM*,?,/,/,/
O=C(c1cc2n(n1)C(C(F)(F)F)CC(c1ccco1)N2)N1CCN(c2ccccn2)CC1 (stereo unspecified),26µM*,?,-1%,-4%,-14
CCCNc1nc(N2CCCC2)nc(N2CCCC2)n1,13µM*,?,?,?,-65*
Cc1cccc(NC(=O)CSc2nc3ccccc3nc2N2CCCCC2)c1C,12µM*,23µM*,/,/,/
COc1ccc(OC(=O)/C=C/c2ccc([N+](=O)[O-])cc2)cc1,?,-17%,9%,8%,22
COc1ccc(NC(=O)CCS(=O)(=O)c2ccc(Br)s2)cc1,?,?,-9%,-14%,27
